# Experimental data reported in PubChem BioAssay.
# Unmarked numbers belong to inactive results. The rule behind the calls is not given here.
# Assay: blockers of DNA damage checkpoint Chk1 activation – imaging, HeLa, hydroxyurea, phospho-Chk1 nuclear intensity, primary screen (AID 1187); note: test concentration not given here
# Settings: hydroxyurea-induced phospho-Chk1 immunofluorescence imaging, higher = more signal
row,Compound,z-score
1,CC(C)[C@H]1NC(=O)[C@@]23C(=O)N[C@@H](Cc4ccccc4)C2[C@H](C)[C@@]2(C)O[C@H]2C3/C=C/C/C=C\CNC(=O)[C@H](C)NC1=O (some centres undefined),0.42
2,COC(=O)[C@@]1(Cc2ccc(OC)cc2)[C@H]2c3cc(C(=O)N(C)C)n(CCc4ccc(OC)c(Br)c4)c3C[C@H]2CN1C(=O)c1ccccc1,0.463
3,O=C1O[C@@H](c2ccccc2)[C@@H](c2ccccc2)N2[C@@H](c3ccc(OCCO)cc3)[C@]3(C(=O)Nc4ccc(C#CCCO)cc43)[C@@H](C(=O)N3CCN(c4ncccn4)CC3)[C@H]12,0.92
4,O=C1O[C@H](c2ccccc2)[C@H](c2ccccc2)N2[C@H]1[C@@H](C(=O)Nc1nc3ccccc3s1)[C@]1(C(=O)Nc3ccc(C#CC4=CCCCC4)cc31)[C@H]2c1ccccc1OCCO,0.375
5,[N-]=[N+]=Nc1ccccc1C[C@@]1(C(=O)N2CCOCC2)N=C(c2ccc(OCCCO)cc2)O[C@@H]1c1ccccc1N=[N+]=[N-],-1.06
6,O=C1O[C@@H](c2ccccc2)[C@@H](c2ccccc2)N2[C@@H](c3ccc(O)cc3)[C@]3(C(=O)Nc4ccc(C#CC5(O)CCCCCC5)cc43)[C@@H](C(=O)Nc3nc4ccccc4s3)[C@H]12,-0.169
7,COc1ccc([C@H]2C[C@H]3C(Br)=C[C@]2(OC)C(=O)[C@]32CO2)cc1,-0.0049
8,CO[C@H]1O[C@H](CO)[C@@H](OC(=O)Nc2ccc(Oc3ccccc3)cc2)[C@H](OC(=O)Nc2ccccc2-c2ccccc2)[C@H]1OC(=O)Nc1ccccc1-c1ccccc1,0.413
9,O=C1OCCC/C=C\[C@H]2OC34C=CCN(CCN5CCOCC5)C(=O)[C@H]3N(CCCCCO)C(=O)[C@@H]4C12 (some centres undefined),0.292
